Screening data from PubChem BioAssay.
An excerpt weighted towards active compounds, which were near 1.8% of everything screened.
sdo1 growth: restores growth of sdo1-depleted yeast | S. cerevisiae sdo1-depleted JHY4D growth rescue, OD600 30 h; active compounds read high; pdr5 snq2 efflux-pump mutant strain | z-score at 10 µM | 140,000 tested, 0.21% active;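 active means z-score above 3 at both the 24 hr and the 30 hr optical density reads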
Measles CPE: protection of cells from measles virus; AID 841; 140,000 tested, 1.5% active; Measles virus-infected cells, CPE protection, absorbance; protection (pct of control), % at 4 µM; in the data active means protection mostly above about 24%, no sharp cut-off; inactive means mostly below about 26%
Phagocytosis inh: inhibitors of macrophage phagocytosis; J774A.1 macrophage IgG-bead phagocytosis, imaging; inhibition, % at 5 µM; 110,000 tested, 0.07% active;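 active means inhibition above the mean of the plate negative controls plus 5 SD, cut at about 13% in these data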;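 further: phagocytic index as fraction of beads internalized from green versus red external bead signal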
Large screens that a line does not name were inactive; [ ] = remark or other dose.

CO/N=C/c1ccc(N2CCN(C(=O)c3ccc(Cl)cc3Cl)CC2)c([N+](=O)[O-])c1	none (no result: Phagocytosis inh)
Cc1ccc(S(=O)(=O)N(c2nc(NC(C)C)nc(NC(C)C)n2)n2cnnc2)cc1	none
Cc1cc(NC(=O)c2ccc(Cl)cc2)no1	none
Cc1cc2oc(C(=O)N(Cc3ccccc3)C3CCS(=O)(=O)C3)cc(=O)c2cc1Cl (configuration not stated)	none
c1ccc(-c2nc(CSc3n[nH]c(-c4cccs4)n3)cs2)cc1	none (no result: Phagocytosis inh)
CSc1cccc(NC(C)=O)c1	none
CC1CC(C)CN(CC(C)(C)NS(=O)(=O)c2ccccc2)C1 (configuration not stated)	none
O=C(N/N=C/c1ccc(Br)cc1)c1ccc(Br)o1	none
O=C(Cn1cnc2ccc(Br)cc2c1=O)c1cccs1	none (no result: Phagocytosis inh)
Cc1ccc(CSc2ncnc3c2cnn3-c2ccccc2)cc1	none
O=C(CSc1nc2ccccc2s1)Nc1ccc2c(c1)oc1ccccc12	Measles CPE 26
Cc1nc2ccc(NC(=O)c3ccc([N+](=O)[O-])cc3)cc2s1	none
CCCCn1c(N)c(NCCC)c(=O)[nH]c1=O	none
O=C(CCSc1ccc(Cl)cc1)N1CCCCCC1	Measles CPE 30.8 (no result: Phagocytosis inh)
COc1ccc(/C(N)=N/OC(=O)C2CCC(=O)N2S(=O)(=O)c2ccc(C)cc2)cc1 (configuration not stated)	none
CN1CCC(=NNC(=O)C(=O)NC2CCCC2)CC1	Measles CPE 56.0
CCN(c1ccccc1)S(=O)(=O)c1ccc(OCC(=O)Nc2cc(C)on2)cc1	none
Cc1cc2ncn(-c3ncnc4sc5c(c34)CCC(C)C5)c2cc1C (configuration not stated)	none
CC(C)[C@H](NC(=O)NCCc1ccc(F)cc1)C(=O)O	Measles CPE 77.7
Cn1cc(C(=O)c2ccc(Cl)cc2Cl)cc1C(=O)N/N=C(\N)COc1cccc(C(F)(F)F)c1	none
O=C(NCC1CCCO1)C(c1cccs1)N(Cc1ccccc1)C(=O)c1ccc(-c2ccccc2)[nH]1 (configuration not stated)	none
COc1ccc(NC(=O)C(NC(=O)c2ccc(=O)[nH]c2)c2ccc(C)cc2)cc1 (configuration not stated)	Measles CPE 32.8 (no result: Phagocytosis inh)
Cc1ccc(C(=O)N/N=C/c2ccc3c(c2)OCO3)o1	none
Cc1ccc(OCC(=O)Sc2ccc(C)cc2)cc1	Measles CPE 38.5
CCOc1ccccc1NC(=O)NC1CCN(CC(=O)Nc2ccc3c(c2)OCCO3)CC1	none
O=C(Cn1ccc(C(F)(F)F)n1)N/N=C/c1ccc2c(c1)OCO2	none
CN1CCN(C(=O)C(C(=O)c2ccc(F)cc2)n2ccccc2=O)CC1 (configuration not stated)	none (no result: Phagocytosis inh)
COc1cc(-c2nnc(SCC(=O)Nc3cc(C)on3)n2C)cc(OC)c1O	none
N/C(=N\OC(=O)CCCN1C(=O)c2ccccc2C1=O)c1ccc(Cl)cc1	Measles CPE 40.9 (no result: Phagocytosis inh)
COC(CNC(=O)c1cc(C)nn1-c1ccccc1)OC	none
CCCCOC(=O)C1=C(C)Nc2nnnn2C1c1ccc(OC)c(OC)c1OC (configuration not stated)	Measles CPE 45.7 (no result: Phagocytosis inh)
N#Cc1ccccc1NC(=O)CSc1nnc(-c2ccccc2O)n1-c1ccccc1	Measles CPE 16.8
NC(=O)C1CCN(C(=O)CSc2nc3ccccc3[nH]2)CC1	none
COCCCn1c(SCC(=O)OC2CCCCC2)nnc1-c1cccs1	none
O=C(Cn1cnc2c(nnn2Cc2ccc(Cl)cc2)c1=O)NCC1CCCO1 (configuration not stated)	Measles CPE 47.9 (no result: Phagocytosis inh)
CC(C)(C)n1nnnc1C(c1cccc(C#N)c1)N1CCCCCC1 (configuration not stated)	none
Cn1cc(Cl)c(C(=O)N/N=C/c2ccc(OS(=O)(=O)c3ccccc3)cc2)n1	none (no result: Phagocytosis inh)
CC(C)C(c1nnnn1Cc1ccc(F)cc1)N1CCN(Cc2ccc3c(c2)OCO3)CC1 (configuration not stated)	none
COCCNC(=O)C(=O)NCC1OCCCN1S(=O)(=O)c1cccs1 (configuration not stated)	none
Cc1ccc(-n2ncc3c(SCc4ccccc4)ncnc32)cc1	Measles CPE 35.3
CCN1C(=O)C(CC(=O)NC2CCCCC2)N(CC)C1=O (configuration not stated)	Measles CPE 50.4
CCC(/C=C1\Sc2ccc(OC)cc2N1CCO)=C\c1sc2ccc(OC)cc2[n+]1CCO	Phagocytosis inh active[fluoresces]
Cc1ccc(Cn2nc(C)c(NC(=O)C3(C)CC3(Br)Br)c2C)cc1 (configuration not stated)	none (no result: Phagocytosis inh)
Cc1cc(C)n(-c2ccc(C(=O)OCC(=O)NC(c3ccccc3)c3ccccc3)cc2)n1	Measles CPE 50.8
Cc1ccc(C)c(Cc2c(C)nc3c(C(=O)N4CCOCC4)cnn3c2C)c1	Measles CPE 39.8
COc1ccc(N(CC(=O)O)S(=O)(=O)c2cccnc2)cc1	none
